Hits are enriched below; roughly 8.7% of the tested compounds scored in any of these assays.
AMA1 RON2 block: AMA1-RON2 (P. falciparum) interaction inhibition | AID 720542 | Potency, µM (doses to about 58.2 µM), for inactives: at the highest dose activity change, negative = inhibition, hits mostly inhibitors | 360,000 compounds, 0.2% hits | AlphaScreen AMA1-biotinylated RON2 peptide binding;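 further: 0% = vehicle wells and -100% = peptide control; nearly all actives have a fitted effect of over 45% in size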
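AMA1 (3D7) with his tag at 25 nM final met compounds first, then biotinylated RON2 peptide at 25 nM; detection used donor plus acceptor beads, 10 µg/mL apiece, read by AlphaScreen after 30 min at room temperature.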
Pf growth 96h: P. falciparum growth inhibition at 96 hour, primary screen for plastid delayed-death inhibitors. P. falciparum luciferase reporter growth, 96 h. Potency, µM (highest dose often 28.7 µM), without a hit: top-dose activity change, negative = inhibition, actives largely listed as inhibitors. 320,000 compounds, 6.9% hits
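Cell-based qHTS: luciferase-tagged P. falciparum in erythrocytes (2% hematocrit, 0.05% parasitemia final) incubated with compounds for 96 hours, 37 C, 5% CO2; luciferase detection reagent then added and luminescence measured.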
VACV Venus inh: vaccinia inhibition (Venus reporter). Potency, µM (top dose mostly 36.5 µM), for inactives: top-dose activity change, negative = inhibition, most hits filed as inhibitors. 330,000 compounds, 0.46% hits. Vaccinia virus Venus reporter expression, fluorescence; calls by dose curve; tested in A549 cells; further: nearly all actives have a fitted effect of over 30% in size
VACV mCherry inh: inhibitors of vaccinia virus infection (mCherry reporter signal); Vaccinia virus mCherry reporter infection, fluorescence; Potency, µM (doses to about 36.5 µM), for the others: at the top dose activity change, negative = inhibition, most hits filed as inhibitors; 310,000 compounds, 0.63% hits; AID 720579; calls by dose curve; tested in A549 cells; further: nearly all actives have a fitted effect of over 35% in size
Pf growth 48h: P. falciparum growth inhibition at 48 hours (one generation); P. falciparum luciferase growth in erythrocytes, 48 h; Potency, µM (top dose mostly 28.7 µM), inactives show at the highest dose activity change, negative = inhibition, hits mostly inhibitors; 310,000 compounds, 5.9% hits
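Cell-based growth assay: transgenic P. falciparum expressing firefly luciferase, cultured in red cells within RPMI 1640 containing 0.5% w/v Albumax, 24 mM bicarbonate and gentamycin. A drop in luciferase activity indicates inhibition.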
* marks the source's active call; other numbers are inactive results; [ ] = dose if it differs, or a comment. Unless noted, the call rests on the fitted dose curve; in most records, active means well fitted curve in the direction sought with a large enough effect; inconclusive means small, poorly fitted or top-dose-only effect, or another doubt; inactive means no such curve, though single readings can be large; an effect the other way counts as inactive or inconclusive. Unless noted, on the % scale 0 is the no-effect control and ±100 the full control effect; potency means the concentration at half of the fitted maximal effect.

For Cc1noc(C)c1-c1ccc2ncnc(NCc3ccccc3)c2c1 the results were VACV Venus inh 16% and VACV mCherry inh 9%.
For O=C(Nc1nc2ccccc2s1)c1ccc([N+](=O)[O-])o1 the results were AMA1 RON2 block -4%, Pf growth 96h inconclusive and Pf growth 48h -11%.
CCn1cc(C(=O)N2CCN(c3ccccc3)CC2)c(=O)c2cc(S(=O)(=O)N3CCCC3)ccc21 was read as VACV Venus inh -2% and VACV mCherry inh -15%.
For COc1ccc(-n2nnnc2-c2cccnc2)cc1 the results were AMA1 RON2 block 64%, Pf growth 96h 9.3µM*, VACV Venus inh -11%, VACV mCherry inh -3% and Pf growth 48h 0%.
`CSc1c(CC(=O)Nc2ccccc2C(F)(F)F)n(Cc2ccccc2)c2ccccc12` gave AMA1 RON2 block 7%[2.32 µM], Pf growth 96h 9.3µM*, VACV Venus inh -6%, VACV mCherry inh -17% and Pf growth 48h inconclusive.
O=C(CN1CCN(C(=O)N2CCOCC2)CC1)Nc1ccc(Br)cc1 was read as AMA1 RON2 block -16%, Pf growth 96h inconclusive, VACV Venus inh -4%, VACV mCherry inh -4% and Pf growth 48h 21%.
`CCCCCCSc1cccc(-c2nc3cc(C)ccn3c2NC2CCCCC2)c1` gave AMA1 RON2 block 21%, Pf growth 96h inconclusive, VACV Venus inh -26%, VACV mCherry inh -1% and Pf growth 48h 9.3µM*.
Screening Cc1c(C(=O)N2CCCCCC2)c(S(=O)(=O)Nc2cccc(C#N)c2)c(C)n1C returned VACV Venus inh -15% and VACV mCherry inh -2%.
`O=C(NCc1ccc(F)cc1)c1cc2ccccn2n1` gave AMA1 RON2 block 14%, Pf growth 96h 3.7µM*, VACV Venus inh -1%, VACV mCherry inh 7% and Pf growth 48h 20%.
CC(=O)N1CCCN(Cc2cn(-c3cc(C)ccc3C)nc2-c2ccccc2)CC1 was read as AMA1 RON2 block -7%, Pf growth 96h -18%, VACV Venus inh -11%, VACV mCherry inh -13% and Pf growth 48h 17µM*.
For CC(C)c1nc2oc3c(NCC4CCCO4)ncnc3c2c2c1CCC2 (stereo not given) the results were AMA1 RON2 block -4%, Pf growth 96h 2.9µM*, VACV Venus inh -17%, VACV mCherry inh -17% and Pf growth 48h 1.9µM*.
CC(CN1CCN(CC(C)C(=O)c2ccccc2)CC1)C(=O)c1ccccc1 (stereo not given) was read as AMA1 RON2 block 0%, VACV Venus inh -14% and VACV mCherry inh -13%.
COc1ccc(-c2cc(-c3nnc(COC(=O)c4ccncc4)o3)c3ccccc3n2)cc1OC was read as AMA1 RON2 block 18%, Pf growth 96h inconclusive, VACV Venus inh -12%, VACV mCherry inh -5% and Pf growth 48h 12µM*.
For Cc1ccc(NC(=S)NN2CCOCC2)c(C)c1 the results were AMA1 RON2 block -6%, Pf growth 96h 15µM*, VACV Venus inh 1% and Pf growth 48h 19%.
For CN1CCN(Cc2nc3ccccc3c(=O)n2Cc2nc(-c3ccc([N+](=O)[O-])cc3)cs2)CC1 the results were AMA1 RON2 block inconclusive, Pf growth 96h 2.6µM*, VACV Venus inh 10µM*, VACV mCherry inh 10µM* and Pf growth 48h inconclusive.
CCOC(=O)[C@H]1[C@H]2COc3cc(OC)ccc3[C@@H]2N2C(=O)CN(Cc3ccco3)C(=O)[C@@]12C was read as AMA1 RON2 block 9%, Pf growth 96h -2%, VACV Venus inh -11%, VACV mCherry inh inactive and Pf growth 48h inconclusive.
`CN(C)CC(C)(O)c1ccc2c(c1)CN(Cc1cccn1-c1cccnc1)CCO2` (stereo not given) gave VACV Venus inh -7% and VACV mCherry inh -15%.
Screening CN(C)c1ccc(N2C(=NC(=O)CCc3ccccc3)SC3CS(=O)(=O)CC32)cc1 (stereo not given) returned AMA1 RON2 block 16%, Pf growth 96h 12µM* and Pf growth 48h inconclusive.
CCOc1ccc2c(c1)-c1c(ssc1=S)C(C)(C)N2 was read as AMA1 RON2 block 19µM*, Pf growth 96h inconclusive, VACV Venus inh inconclusive and VACV mCherry inh inconclusive.
`COC1=CC(=O)c2ccccc2C1=O` gave AMA1 RON2 block 6%, VACV Venus inh inconclusive and VACV mCherry inh inconclusive.
For O=C(c1cnn2c(C(F)(F)F)cc(-c3ccc4c(c3)OCO4)nc12)N1CCCCC1 the results were AMA1 RON2 block 1%, Pf growth 96h 8.3µM* and Pf growth 48h 0%.
For Nc1ccc(N2CCCCCC2)cc1 the results were Pf growth 96h inconclusive and Pf growth 48h 0.41µM*.
Cc1sc(NC(=O)CSc2nnc(-c3ccc(F)cc3)o2)c(C#N)c1C was read as AMA1 RON2 block 10%, Pf growth 96h 9.3µM* and Pf growth 48h -13%.
`CCOc1cccc(C(=O)N(Cc2ccc(N(C)C)cc2)CC2CCCO2)c1` (stereo not given) gave VACV Venus inh -6% and VACV mCherry inh -10%.
For COc1ccc2c(c1)CC(C(=O)NCCN1CCN(c3cccc(C)c3C)CC1)CO2 (stereo not given) the results were VACV Venus inh -16% and VACV mCherry inh -16%.
For COc1ccc(Cl)cc1NC(=O)CSC1=Nc2ccccc2C2=NC(CC(=O)NC3CCCCC3)C(=O)N12 (stereo not given) the results were VACV Venus inh -4% and VACV mCherry inh 1%.
Screening COC(=O)c1c(-c2ccsc2)sc2ccc(-c3cc(OC)c(OC)c(OC)c3)cc12 returned AMA1 RON2 block -23%, VACV Venus inh -16% and VACV mCherry inh -23%.
Screening COc1cc(/C=N/NC(=O)CCN2CCCCC2)ccc1O returned AMA1 RON2 block -1%, Pf growth 96h inconclusive, VACV Venus inh inconclusive, VACV mCherry inh inconclusive and Pf growth 48h 3%.
Cc1ccc(/C=C/c2onc(C)c2S(=O)(=O)N2CCC(C(=O)NCc3ccc(Cl)cc3)CC2)cc1 was read as VACV Venus inh -17% and VACV mCherry inh -24%.
Cc1ccc(-c2cc(C(=O)N3CCN(c4ccc(O)cc4)CC3)c3ccccc3n2)cc1 was read as AMA1 RON2 block -14%.
`Cc1ccc2nc(Nc3nc(CSc4nnnn4-c4ccccc4)cc(=O)[nH]3)nc(C)c2c1` gave AMA1 RON2 block 2% and Pf growth 96h 50%.
`CC1(C)CC(=O)C(C=Nc2ccc(O)c(N=CC3=C(O)CC(C)(C)CC3=O)c2)=C(O)C1` gave AMA1 RON2 block 64%, Pf growth 96h inconclusive and Pf growth 48h 10µM*.
Screening Cc1oc2ncn(CC(C)C)c(=O)c2c1C(=O)N1CCN(c2ccc(F)cc2)CC1 returned VACV Venus inh -1% and VACV mCherry inh -6%.

Source: PubChem BioAssay (National Center for Advancing Translational Sciences (NCATS))
